Hit rate of the full screen: of about 48,000 compounds, about 13,000 (27%) showed an effect of 50% or more. The list shows a part of the results.
What follows are compounds tested on Wolbachia pipientis (assay: Anti-Wolbachia Cell-Based Screen). Conditions: 5 µM.
Assay type: functional
Parameters: scale not given: in the data most compounds retested in dose-response had high values

Row | Structure (SMILES) | Percent Effect [%]
1 | COc1cccc(OCCN2CC[C@@](O)(C3CCOCC3)[C@H](C)C2)c1 | 98.26
2 | NC(=O)C1CCN(C(=O)c2cc(S(=O)(=O)N3CCCCC3)cs2)CC1 | 2.088
3 | Cc1cc(C)c(S(=O)(=O)Nc2c(C)noc2C)cc1C(=O)O | -6.139
4 | Cc1cnn(-c2cccc(N3CCCCC3)n2)c1 | -2.755
5 | CC(C)CCN1C2(CCN(C(=O)C3(C)CC3)C2)c2ccccc2S1(=O)=O (stereo not given) | 92.1
6 | COCCC(=O)N1CCC2(CCN(Cc3cccc(F)c3)CC2)CC1.O=C(O)C(F)(F)F | -14.44
7 | Cc1ncc2c(n1)C1(CCN(C(=O)C3CC3)CC1)OCC2.Cl | 134.7
8 | NC(=O)c1ccnc(N2CCN(Cc3ccc(F)cc3Cl)CC2)c1 | 9.794
9 | CCc1ocnc1C(=O)N1CCC2(CCCN(CC(C)(C)C)C2=O)C1 (stereo not given) | 100.3
10 | Cn1cnc2c1C(COCc1cccnc1)N(Cc1ccccc1)CC2 (stereo not given) | 2.197
11 | Cc1nc(N2CCCC2)nc2c1CCN(C(=O)c1ccoc1C)CC2 | 99.57
12 | Cc1nn(C)c(C)c1-c1ccnc(N(C)Cc2noc(C(C)C)n2)n1 | -9.96
13 | Cc1csc(NC(=O)[C@@H]2C[C@H]3[C@H](CCN3S(C)(=O)=O)O2)n1 | 118.9
14 | Cc1ccsc1CN1CCCC(CNC(=O)c2ccc(N)nc2)C1 (stereo not given) | 1.774
15 | OC(CNCCn1cccn1)COc1ccc2ccccc2c1 (stereo not given) | -4.73
16 | Cc1cc(Cl)ccc1C(=O)N[C@H]1CN(S(C)(=O)=O)C[C@@H]1C1CC1 | 11.67
17 | CCn1cc(-c2nn3c(C(F)(F)F)nnc3s2)cn1 | 71.37
18 | CCC(O)CN(c1ccccc1)S(=O)(=O)c1cnc(C)s1 (stereo not given) | -3.963
19 | CC(C)c1nc(C2CCCN2C(=O)c2ccc(N(C)C)nn2)no1 (stereo not given) | 2.138
20 | COCC(=O)N1CCCn2c(CN3CCCC3)nnc2C1 | 85.92
21 | Cc1ccc(CN(C)C(=O)CN2CCCC(Cn3cncn3)C2)o1 (stereo not given) | 96.55
22 | O=C(O)CCc1cccc(C2CCCN2Cc2ccc(F)c(F)c2)n1 (stereo not given) | -6.193
23 | Cc1ccc(CNC(=O)NC2CCN(CC(F)F)CC2)cc1 | -0.1084
24 | COC(=O)C(CCSC)NC(=O)Cc1c(C)nn(-c2ccccc2)c1C (stereo not given) | -1.135
25 | Cc1cc(-c2cnn(CCNC(=O)c3snnc3C)c2C2CC2)on1 | 141.4
26 | CC[C@H]1COCCN1C(=O)c1cnc(-c2ccccc2)nc1C | -84.76
27 | Cc1ccc(C(=O)NCCCS(=O)(=O)c2ccccc2)c(=O)[nH]1 | 14.19

Row | Structure (SMILES) | Percent Effect [%]
28 | CSCCCNC(=O)c1coc(Cn2cnc3ccccc32)n1 | 7.588
29 | CCOc1ccc(N2CCCN=C2NC(=O)c2ccccc2C)cc1 | -3.123
30 | Cc1cncc(NCc2ccccc2N2CCOCC2)c1 | 0.5273
31 | N#Cc1cccc(N2CCCC3(CCC(=O)N(C4CCCC4)C3)C2)n1 (stereo not given) | 106.1
32 | Cc1nnc(CCNC2CCN(c3ncnc4c(C)csc34)CC2)s1 | -2.082
33 | O=C(NCCCNc1ccccn1)NCC1CCS(=O)(=O)C1 (stereo not given) | 10.33
34 | CN(CCC#N)C(=O)CN1CCC(c2cc3ccccc3[nH]2)CC1 | -2.857
35 | CC(C)(C)n1ncc(NCC(O)c2ccccc2)c(Cl)c1=O (stereo not given) | 108.9
36 | CC(C)Cc1nc(OCC(N)=O)c(C#N)c2c1CCC2 | 34.66
37 | CN(C)CCN1CCCC12CCN(C(=O)c1cccn1C)CC2.O=C(O)C(F)(F)F.O=C(O)C(F)(F)F | -18.28
38 | Cn1cnc(-c2nc(C(=O)NCC3CCCO3)c3ccccn23)c1 (stereo not given) | -2.484
39 | COC(=O)NCC(=O)NC1CC(C)(C)Cc2oc(C)cc21 (stereo not given) | -2.578
40 | CC(C)OCCC(=O)Nc1cccc(N2CCN(CC3CC3)CC2)c1 | -21.21
41 | CS(=O)(=O)N1C[C@@H]2CC[C@H](C1)N(CCC(=O)NCc1ccco1)C2 | 6.139
42 | COc1ccnc(N(C)Cc2csc(C)n2)n1 | -11.41
43 | CCN1CCCC(c2nc(O)c3cc(C)ccc3n2)C1 (stereo not given) | 115.3
44 | COc1ccc(-c2noc(C3=NN(C)C(=O)CC3)n2)cc1OC | -3.216
45 | Cc1cc(C(=O)N2CCc3c(ncnc3N3CCOCC3)C2)[nH]n1 | -12.68
46 | CS(=O)(=O)N1CCC(C(=O)N2CCOc3ccccc32)CC1 | 5.703
47 | COc1ccc(CNC(=O)NCc2ccc(C)cc2)cn1 | -5.418
48 | COc1ccccc1CC(NC(=O)N1CCOCC1)C(C)C (stereo not given) | -8.474
49 | Cn1c(N)nnc1SCc1c(F)cccc1Br | -12.74
50 | CN(C)c1ccc(NC(=O)NCc2cccs2)cn1 | -3.387
51 | CCc1ccc(C2COCCN2C(=O)Nc2ccc(C(N)=O)c(Cl)c2)o1 (stereo not given) | -0.9462
52 | CCN(CC)C(CNCc1ccc(O)cc1)c1ccco1 (stereo not given) | 0.1551
53 | Cc1ccc(C(=O)NCCCN(C)S(C)(=O)=O)c(=O)[nH]1 | -1.59
54 | CCC(=O)c1ccc(OCC(=O)N2CCNCC2C(=O)NC2CC2)cc1 (stereo not given) | -8.081

Row | Structure (SMILES) | Percent Effect [%]
55 | CCN(CC1CCCO1)C(=O)Nc1cc(C(=O)OC)ccc1F (stereo not given) | -7.432
56 | CN1CCN(C2CCN(CCOc3ccc(Cl)cc3)CC2)C1=O | 110.5
57 | CN1CCN(C(=O)c2nc3c(o2)CN(C(=O)c2cccnc2)C3)CC1.O=C(O)C(F)(F)F.O=C(O)C(F)(F)F | 7.797
58 | COC(C)c1cccc(NCc2ccsc2)c1 (stereo not given) | -13.03
59 | O=C(NCc1ccc(F)cc1)NCC(O)(c1ccco1)C1CC1 (stereo not given) | -0.2956
60 | Cc1ncc2c(n1)CN(CC(=O)Nc1nnc(C)s1)CC2 | 120.8
61 | O=S(=O)(Cc1ccccc1)NCc1ccco1 | 0.9463
62 | Cc1cc(N2CCCC2c2cnccn2)ncn1 (stereo not given) | -8.281
63 | CN(C1CCCCC1)S(=O)(=O)NC1CCCN(c2ncccn2)C1 (stereo not given) | -0.1008
64 | CCN(CC)C1COc2c(cc(Br)c(C)c2Br)C1=O (stereo not given) | 114.2
65 | CCN(Cc1ccccc1)C(=O)CCN1C[C@@H](C(=O)O)[C@H](C2CC2)C1 | 110.3
66 | COc1ccc(N(C)C(=O)c2ccc(Cl)c(S(C)(=O)=O)c2)cn1 | -5.224
67 | COCCNc1ncc(-c2cc(C)no2)c(-c2ccco2)n1 | 96.17
68 | CC(=O)N1CCC2(CCN(C(=O)c3ccc(C)c(C(F)(F)F)c3)CC2)C1 | 5.655
69 | CCS(=O)(=O)N1CCC2(CCCC(=O)N2C)CC1 | 1.174
70 | COc1ccc(CN2CCOC[C@H](OCCC(C)C)C2)cc1 | 0.3051
71 | O=C(c1ccc2c(c1)OCO2)N1CCCC(Nc2ccc(F)cc2)C1 (stereo not given) | -14.66
72 | CCS(=O)(=O)N1Cc2c(Cn3ccnc3)nn(C)c2C1 | -18.78
73 | Cc1cc(-c2ccccc2C(=O)O)nc(C2CCCN(C(C)C)C2)n1 (stereo not given) | 128.4
74 | N[C@H]1CN(C(=O)CCC(F)(F)F)C[C@@H]1c1ccccc1 | 7.576
75 | O[C@H]1CC[C@@H](Cc2cc(-c3ccc(F)cc3)on2)O[C@@H]1CNCC1CC1 | 6.759
76 | Cc1noc(C(C)N2CCN(c3ccc(C#N)cn3)CC2)n1 (stereo not given) | 146.7
77 | CCc1nccn1C1CCCN(C(=O)c2ccc(C(N)=O)cn2)C1 (stereo not given) | 6.395
78 | CN(C)C(=O)N1CCc2onc(C(=O)Nc3cccnc3)c2C1.O=C(O)C(F)(F)F | -32.01
79 | Cc1noc2nc3c(c(C(=O)/N=c4\[nH]nc(C(C)C)s4)c12)CCC3 | 96.48
80 | COCc1ccc(C(=O)N2CCN(CCS(C)(=O)=O)CC2)cc1 | 1.51
81 | Cc1nc(N(C)C)cc(C2(C)CCNCC2)n1 | 111

Row | Structure (SMILES) | Percent Effect [%]
82 | O=C(O)C1(Cc2cc(-c3ccc(F)cc3)no2)CCOCC1 | 104.3
83 | CN(C)C(=O)N1C[C@H](Oc2ccccn2)[C@H]2OCCC[C@H]21.O=C(O)C(F)(F)F | -8.316
84 | CC(C)c1ccc(/C=C/CC(=O)NC2CCN(C(N)=O)C2)cc1 (stereo not given) | -19.1
85 | CC(C)Cn1nnnc1SC(C(=O)NCc1cccnc1)C(C)C (stereo not given) | 111.1
86 | Cc1nc(CN(C)C2CCN(CCc3ccc4c(c3)CCO4)C2)no1 (stereo not given) | 131.2
87 | CCS(=O)(=O)N1CCC2(CC1)CC(OCC1CC1)CO2 (stereo not given) | -14.92
88 | O=C(NCc1nnc2n1C(C(=O)NC1CC1)CC2)c1ccc(Cl)cc1Cl (stereo not given) | 110.4
89 | CN(C)CCNC(=O)c1noc2c1CN(C(=O)N(C)C)CC2 | 9.564
90 | Cc1ccc(NCc2cccc3cn[nH]c23)cc1OC1CCOC1 (stereo not given) | 0.01014
91 | O=C(c1ccco1)N1CC[C@@H](N2CCOCC2)[C@@H]1Cc1ccccc1 | -19.81
92 | CC(Cc1ccccc1F)NC(=O)CCc1nc(-c2nnc[nH]2)no1 (stereo not given) | 5.01
93 | CCC(CO)N(Cc1ccccn1)C(=O)c1ccc(=O)[nH]c1 (stereo not given) | 7.999
94 | O=C(NCCn1cnc(C2CCCC2)cc1=O)NCc1cccs1 | 5.486
95 | Cc1cc2cccc(C(=O)N3CC[C@@H](N)[C@H](O)C3)c2o1 | -9.123
96 | CC(NC(=O)NC1CCN(Cc2ccccn2)CC1)c1ccco1 (stereo not given) | 5.238
97 | COCCN1CC(=O)N2CC[C@@H](O)C[C@H]2C1=O | 111.7
98 | CC(O)CCN(C)S(=O)(=O)Cc1ccc(Br)cc1 (stereo not given) | -1.579
99 | Cc1cc(-c2ccc(=O)n(C3CCN(C(=O)C4CC4)CC3)n2)c(C)o1 | 96.13
100 | CC(C)(C)c1ncc2c(n1)CN(C(=O)c1ccc(-n3cnnn3)cc1)C2 | -15.52
101 | CSCCC(C)NC(=O)c1cccc(-c2n[nH]c(C)n2)c1 (stereo not given) | -6.222
102 | CN1C(=O)C(c2cccnc2)CC12CCN(CCO)CC2 (stereo not given) | 110.9
103 | O=C(NCc1ccccc1)NCc1nc(-c2ccncc2)n[nH]1 | 100.9
104 | Cc1cnc(CN2CCN(C(C)c3nc(C4CC4)no3)CC2)cn1 (stereo not given) | 13.95
105 | Cn1cc(CN2CCc3ncnc(N4CCOCC4)c3CC2)cn1.O=C(O)C(F)(F)F.O=C(O)C(F)(F)F.O=C(O)C(F)(F)F | -9.324

— ChEMBL document CHEMBL3988442, “University of Dundee, Small-Polar-MMV Screening Library” (2021)
